Experimental data reported in PubChem BioAssay (NCATS).
Results filed as inconclusive are left out. Activity calls are given as the source filed them. The call rests on the fitted dose curve; in most records, active means well fitted cell-killing curve with a large enough effect; inconclusive means small, poorly fitted or top-dose-only effect, or effect the other way; inactive means no such curve, though single readings can be large or run the other way. Non-standard residues stand in square brackets, D forms with d. Residues, ends and D or L forms follow the SMILES beside them. *: point of attachment. Nva = CCC[C@H](N)C(=O)O; Cbz = O=C(OCc1ccccc1)*

Experiments:
[1] = Quantitative High-Throughput drug screen in 47 multiple myeloma cell lines against the NCATS MIPE library collection: KMS11_JCRBsus cell viability assay (AID 1919873); further: nearly all actives have a fitted effect of over 50% in size
Method in brief: (§1)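 Viability after 48 h drug exposure was measured as ATP-dependent luminescence. Cells, 500 per well, sat at 37 °C under 5% CO2; DMSO wells set 100%, media-only wells 0%.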

[2] = Quantitative High-Throughput drug screen in 47 multiple myeloma cell lines against the NCATS MIPE library collection: KMS28BM_JCRB cell viability assay (AID 1919874); further: nearly all actives have a fitted effect of over 35% in size
Method in brief: as §1
Potency means the concentration at half of the fitted maximal effect.

SMILES	Potency [1]	Potency [2]
CCN(CC)CCNC(=O)c1c(C)[nH]c(C=C2C(=O)Nc3ccc(F)cc32)c1C	1.52 µM (active)	5.4 µM (active)
CC(C)(C)c1nc2c3cc[nH]c(=O)c3c3cc(F)ccc3c2[nH]1	0.662 µM (active)	2.09 µM (active)
CC(C=CC1=C(C)CCCC1(C)C)=CC=CC(C)=CC(=O)Nc1ccc(O)cc1	19.1 µM (active)	17.1 µM (active)
Cc1cc(Nc2ncc3c(n2)N(C)C(=O)N(c2cc(NC(=O)c4cccc(C(F)(F)F)c4)ccc2C)C3)n(C)n1	0.235 µM (active)	3.32 µM (active)
COc1cccc2c1C(=O)c1c(O)c3c(c(O)c1C2=O)C[C@@](O)(C(=O)CO)C[C@@H]3O[C@H]1C[C@H](N)[C@H](OC2CCCCO2)[C@H](C)O1 (stereo partly drawn)	2.64 µM (active)	1.66 µM (active)
COc1ccc([C@@H]2CNC(=O)C2)cc1OC1CCCC1	inactive	inactive
C[C@H]1[C@@H](OC(=O)CCC(=O)O)O[C@@H]2O[C@@]3(C)CC[C@@H]4[C@H](C)CC[C@@H]1[C@@]24OO3	1.32 µM (active)	14.8 µM (active)
Cc1ccc2nc(NCCN)c3ncc(C)n3c2c1	3.72 µM (active)	6.62 µM (active)
N[C@H]1CN(c2c(F)cc3c(=O)c(C(=O)O)cn(C4C[C@@H]4F)c3c2Cl)CC12CC2 (stereo partly drawn)	inactive	inactive
Oc1cc2c(cc1O)C1c3ccc(O)c(O)c3OCC1(O)C2 (stereo not drawn)	inactive	inactive
CNC(=O)c1ccc(Nc2cc(Nc3ccccc3S(=O)(=O)C(C)C)c3cc[nH]c3n2)nc1	2.64 µM (active)	1.32 µM (active)
Cc1cnc(Nc2ccc(N3CCN(C)CC3)cc2)nc1Nc1cccc(S(=O)(=O)NC(C)(C)C)c1	1.32 µM (active)	5.26 µM (active)
CCOC(=O)N1CCN([N+]([O-])=NOc2ccc([N+](=O)[O-])cc2C#N)CC1	0.662 µM (active)	0.935 µM (active)
C=C1CCC2[C@](C)(CO)C(O)CC[C@]2(C)C1CC=C1C(=O)OCC1O (stereo partly drawn)	inactive	inactive
C[C@@H]1CC[C@@]2(OC1)OC1CC3C4CC=C5CC(O)CCC5(C)C4CCC3(C)C1[C@@H]2C (stereo partly drawn)	inactive	inactive
CCNC(=O)Nc1ccc(-c2nc3c(c(N4CCOC[C@H]4C)n2)CCN(C2COC2)C3)cc1	0.296 µM (active)	0.526 µM (active)
O=C(CCCCCCC(=O)Nc1cccnc1)NO	5.9 µM (active)	4.18 µM (active)
C[C@@]12C(=O)OC(=O)[C@@]1(C)C1CCC2O1	0.743 µM (active)	1.05 µM (active)
CN(C)CCN1C(=O)c2cccc3cc(N)cc(c23)C1=O	16.6 µM (active)	16.6 µM (active)
COc1cccc2c1C(=O)c1c(O)c3c(c(O)c1C2=O)C[C@@](O)(C(=O)CO)C[C@H]3O[C@H]1C[C@H](N)[C@H](O)[C@H](C)O1	0.743 µM (active)	0.296 µM (active)
CCC[C@@H](C=O)NC(=O)[C@H](CC(C)C)NC(=O)[C@H](CC(C)C)NC(=O)OCc1ccccc1 (Cbz-Leu-Leu-[Nva]-aldehyde)	0.148 µM (active)	0.187 µM (active)
CCc1ccc(C(=O)Nc2cc(CN3CCN(C)CC3)cc(C(F)(F)F)c2)cc1C#Cc1cnc2ccnn2c1	4.69 µM (active)	4.18 µM (active)
CC(=O)C1=C(O)C=C2Oc3c(C(C)=O)c(O)c(C)c(O)c3C2(C)C1=O (stereo not drawn)	inactive	inactive
O=C1NC(=O)C(=Cc2ccc3nccc(-c4ccncc4)c3c2)S1	0.0662 µM (active)	0.372 µM (active)
CCC(C=C[C@@H]1OC(=O)C=C[C@H]1C)=C[C@H](C)CC=CC(C)=C[C@@H](C)C(=O)[C@@H](C)[C@H](O)[C@@H](C)CC(C)=CC(=O)O	0.0139 µM (active)	0.011 µM (active)
C=C1C(=CC=C2CCC[C@]3(C)[C@@H]([C@H](C)CCCC(C)(C)O)CC[C@@H]23)C[C@@H](O)C[C@@H]1O	9.35 µM (active)	1.87 µM (active)
CC(C)c1cnn2c(NCc3ccccc3)cc(NCCCCCCN)nc12	26.4 µM (active)	20.9 µM (active)
CC(=O)O[C@H]1C[C@@H]2CC[C@H]3[C@H]4C[C@H]([N+]5(C)CCCCC5)[C@@H](OC(C)=O)[C@@]4(C)CC[C@@H]3[C@@]2(C)C[C@H]1N1CCCCC1	inactive	inactive
CCCNC(=O)[C@H]1O[C@H]1C(=O)N[C@H](C(=O)N1CCC[C@@H]1C(=O)OC)C(C)CC (stereo partly drawn)	23.5 µM (active)	7.43 µM (active)
